# Measurements: PubChem BioAssay (NCATS)
# Records with an inconclusive call do not appear. A call without a number means that no potency is given here. Active and inactive are the calls of the source. The call rests on the fitted dose curve; in most records, active means well fitted curve in the direction sought with a large enough effect; inconclusive means small, poorly fitted or top-dose-only effect, or another doubt; inactive means no such curve, though single readings can be large; an effect the other way counts as inactive or inconclusive.
# How the values were obtained:
# [1] = biological target: Aldehyde dehydrogenase, mitochondrial (Homo sapiens) (UniProt P05091); test: qHTS for Inhibitors of the Aldehyde Dehydrogenase Family (ALDH2) Primary screen (AID 2061308); conditions: ALDH2 enzyme inhibition qHTS, 1536-well; series mostly up to 56 µM; further: nearly all actives have a fitted effect of over 55% in size
# [2] = biological target: Retinaldehyde dehydrogenase 3 (Homo sapiens) (UniProt P47895); test: qHTS for Inhibitors of the Aldehyde Dehydrogenase Family (ALDH1A3) Primary screen (AID 2061315); conditions: ALDH inhibition qHTS; series mostly up to 56 µM
Structure (SMILES),Potency [1],Potency [2]
COC(=O)C1=CO[C@@H](O[C@@H]2O[C@H](CO)[C@@H](O)[C@H](O)[C@H]2O)[C@H]2[C@@H]1CC(OC)O[C@@H]2C (some centres undefined),inactive,inactive
Cc1cc(C)nc(NC(=S)N2CCN(c3ccc(F)c(F)c3F)CC2)c1,inactive,inactive
CCCn1c(-c2ccc(F)cc2)nc2c(N3CCN(Cc4nc(OC)cc(OC)n4)CC3)nc(C)nc21,inactive,inactive
COc1cc(OC)cc(-c2ccc3c(-c4ccc(F)cc4)[nH]nc3n2)c1,inactive,inactive
O=C(Oc1cccnc1)c1cccs1,inactive,inactive
O=S(=O)(NC1CCN(S(=O)(=O)c2ccc3c(c2)OCCO3)C1)c1c(F)cccc1F (centres undefined),inactive,inactive
O=C(NNC(=O)c1nc2ccccc2[nH]1)OCc1ccccc1,inactive,inactive
c1coc(CNc2nc(-c3cccs3)nc3ccccc23)c1,inactive,inactive
Cc1ccc(S(=O)(=O)Nc2ccc(Cl)cc2C(=O)Nc2nc(-c3ccccc3)cs2)cc1,inactive,inactive
O=C1CCCC2=C1C(c1cccnc1)N=C(Nc1nc3ccccc3o1)N2 (centres undefined),inactive,inactive
N#Cc1cnc(N[S+](=O)([O-])c2ccc(Nc3nc(-c4ccccc4)cs3)cc2)s1,inactive,inactive
COc1cccc(C2=Nn3c(nnc3-c3ccccc3O)SC2)c1,inactive,inactive
O=S(=O)(NCc1cccc2ccccc12)c1cc(Cl)c(Oc2cccc(N3CCNCC3)c2)s1,inactive,inactive
CC1CCC2(C1)N=C(Nc1nc3ccccc3o1)NC1=C2C(=O)CCC1 (centres undefined),inactive,inactive
CCN(CC)CCCCn1c(-c2ccccc2)nc2c(N3CCOCC3)nc(C)nc21,inactive,inactive
O=S(=O)(NC1CCN(S(=O)(=O)c2c(F)cccc2F)CC1)c1ccc2c(c1)OCCO2,inactive,inactive
COc1ccccc1-c1nc2ccccc2s1,inactive,inactive
CCCCc1ccc(C(=O)Nc2ccc(S(=O)(=O)Nc3nccs3)cc2)cc1,inactive,inactive
Cc1csc(CNc2ncnc3ccc(-c4ccc5c(c4)OCO5)cc23)c1,inactive,inactive
COc1ccc(Nc2nn3c(=O)c4ccccc4nc3s2)cc1,inactive,inactive
O=C(COC(=O)CNC(=O)c1ccccc1)Nc1ccccc1Cl,inactive,inactive

Structure (SMILES),Potency [1],Potency [2]
Cc1ccc(OCCn2c(CCNC(=O)c3c(F)cccc3F)nc3ccccc32)cc1,inactive,inactive
O=C(CN1C(=O)N/C(=C\c2cccn2-c2cccc(C(=O)O)c2)C1=O)Nc1cccc(Cl)c1,inactive,inactive
CC1=C(C(=O)NC2CCCCC2)C(c2ccccc2Br)N=C(Nc2nc3ccccc3o2)N1 (centres undefined),inactive,inactive
O=C(Nc1nnc(-c2ccncc2)s1)Nc1ccc(Cl)cc1Cl,inactive,inactive
Cc1ccc(C)n1-c1cccc(-c2nn[nH]n2)c1,inactive,inactive
CN1CCC(N(Cc2cccs2)c2ccccc2)CC1,inactive,inactive
COc1ccc(NC(=O)c2cnn3c(-c4ccccc4)cc(C)nc23)cc1,inactive,inactive
O=[S+]([O-])(c1ccc2c(c1)OCCO2)N1CCN([S+](=O)([O-])c2c(F)cc(O)cc2F)CC1,inactive,inactive
O=C(Nc1ccc(N2CCOCC2)c(C(F)(F)F)c1)Nc1nnc(-c2ccncc2)s1,inactive,inactive
Cc1onc(-c2ccccc2Cl)c1C(=O)N[C@@H]1C(=O)N2[C@@H]1SC(C)(C)[C@@H]2C(=O)O,inactive,inactive
COCCN1C(=O)c2ccccc2NC1c1ccc(OC)c(COc2c(C)cc(NC(C)=O)cc2C)c1 (centres undefined),inactive,inactive
COc1ccc(-c2ccc3ncnc(N(C)Cc4csc(C)n4)c3c2)cc1OC,inactive,inactive
O=C1C(F)N([S+](=O)([O-])c2ccc3c(c2)OCCO3)CCN1[S+](=O)([O-])c1c(F)cccc1F (centres undefined),inactive,inactive
O=C(Nc1nnc(-c2ccco2)o1)c1ccc(C(F)(F)F)cc1,inactive,inactive
COc1cccc(-c2csc(N3CCC(C(N)=O)CC3)n2)c1,inactive,inactive
CC(Oc1ccc2[nH]nc(/C=C/c3cnn(CCO)c3)c2c1)c1c(Cl)cncc1Cl (centres undefined),inactive,inactive
O=S(=O)(c1c(F)cccc1F)C1CCN(S(=O)(=O)c2ccc3c(c2)OCCO3)CC1,inactive,inactive
Cc1ccc2c(c1)/C(=C\c1cc(Cl)c(O)c(Cl)c1)C(=O)N2,inactive,inactive
O=C(Nc1nc(-c2ccccc2)cs1)c1ccccc1S(=O)(=O)Nc1nccs1,inactive,inactive
O=C1CC(c2ccccc2)CC2=C1C1(CCCCC1)N=C(Nc1nc3ccccc3o1)N2 (centres undefined),inactive,inactive
COC(=O)c1ccccc1NC(=O)c1ccc(F)cc1F,inactive,inactive
